Results on five molecules are retold here after PubChem BioAssay.

Activity calls are given as the source filed them. Unless noted, the rule behind the calls is not given here.

Assay [1] in a line: anti-His antibody binders, primary screen, artefact control for SMM control protein annotation, biochemical, small-molecule microarray, 635 nm fluorescence (AID 1128).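 Note: score merges feature fluorescence with signal-to-noise for each printed compound spot.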 The following applies: anti-His Alexa647 antibody binding, higher = more signal.
Assay [2] deals with Human papillomavirus type 1a E7 protein (residues 1-88). Put plainly: HPV1a E7 small-molecule binders, primary screen, biochemical, small-molecule microarray, residues 1-88, 635 nm (AID 1129). Conditions: small-molecule microarray binding, fluorescence 635 nm; higher = more signal.
Assay [3] deals with Focal adhesion kinase 1 (Homo sapiens) (UniProt Q05397). Put plainly: small-molecule microarray binders of FAK, primary screen, biochemical, 635/667 nm fluorescence, BSA, DTT (AID 1130).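 Note: composite of spot emission at 667 nm and signal to noise over triplicate slides.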 The following applies: PTK2 binding, 635 nm fluorescence, higher = more signal.
Assay [4] relates to Fibrinogen (Alexa647-labelled). As to the kind of experiment: fibrinogen binders on compound microarrays, profiling panel, artefact control for SMM control-protein annotation, biochemical, small-molecule microarray, 635/667 nm fluorescence (AID 1131).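 Note: z-score merges 667 nm fluorescence with per-spot signal-to-noise over triplicate slides.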 Conditions: fibrinogen-A647 binding fluorescence, higher = more signal.
For assay [5], the target named is Follistatin (Homo sapiens) (UniProt P19883). Put plainly: follistatin binders on small-molecule microarrays, primary screen, biochemical, small-molecule microarray, 635/667 nm fluorescence (AID 1132). The following applies: FST binding, 635 nm fluorescence, higher = more signal.
The target of assay [6] is Fibroblast growth factor 2 (Homo sapiens) (UniProt P09038). Put plainly: FGF2 binders on small-molecule microarrays, primary screen, biochemical, small-molecule microarray, 635/667 nm fluorescence (AID 1133). The following applies: small-molecule microarray binding, FGF2, fluorescence 635/667; higher = more signal.
Assay [7] is described as follows: mitochondrial membrane potential change in A549 cells, profiling panel, cell-based, JC-1 fluorescence, basal, 24 h, 100 nL (AID 1138).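 Note: A549 lung adenocarcinoma cells under basal conditions with no added stimulus; test concentration not given here.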 The following applies: higher = more signal.
For a further assay, the system named is Lefty1. Put plainly: Lefty1 binders on small-molecule microarrays, primary screen, biochemical, small-molecule microarray, 635/667 nm fluorescence (AID 1139). The following applies: small-molecule microarray binding, fluorescence 635/667; higher = more signal.
In assay [8] the test system is wheat germ agglutinin (Triticum aestivum), Alexa647-labelled. As to the kind of experiment: wheat germ agglutinin binders on compound microarrays, profiling panel, artefact control for SMM control-protein annotation, biochemical, small-molecule microarray, 635/667 nm fluorescence (AID 1140).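 Note: score merges 667 nm feature emission with signal to noise over triplicate slides.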 The following applies: WGA-A647 binding, 635 nm fluorescence, higher = more signal.

For assay [9], the target named is Luciferin 4-monooxygenase (Photinus pyralis) (UniProt P08659). As to the kind of experiment: firefly luciferase enzyme inhibitors, primary screen, biochemical, luminescence, purified enzyme, 2006 set (AID 1141).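 Note: cell-free assay with purified firefly luciferase at 100 ng per well in PBS; test concentration not given here.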 Conditions: SteadyGlo luminescence, 30 min, higher = more signal, called active from +8 up or from −8 down.
The subject of assay [10] is Wnt5a (protein binding on small-molecule microarray). As to the kind of experiment: Wnt5a binders on small-molecule microarray, primary screen, biophysical, 635/667 nm fluorescence (AID 1142).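 Note: fluorescence read at 667 nm with signal to noise per printed feature.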 Conditions: 635 nm fluorescence, higher = more signal.
Assay [11] in a line: cell viability in Huh7 cells, primary screen, cytotoxicity control for HCV replication inhibitor project, CellTiter-Glo luminescence, basal, 48 h (AID 1143).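 Note: Huh7 hepatoma cells carrying a hepatitis C replication reporter with no stimulus; test concentration not given here.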 Conditions: Huh7 HCV replicon, higher = more signal, called active from +8 up or from −8 down. For orientation: In ATP-based viability assays light output follows the ATP content of the culture.
The nature of assay [12]: P. aeruginosa biofilm formation inhibitors, primary screen, PAO1 strain, BacTiter-Glo luminescence, LB-PBS (AID 1144). The following applies: 12 h, higher = more signal.
A short description of assay [13]: CREB reporter modulators without forskolin, primary screen, cell-based, PC12, CRE-LacZ reporter, unstimulated (AID 1145). The following applies: no forskolin, luminescence, 4.5 h, higher = more signal, called active from +8 up or from −8 down.
Assay [14] is described as follows: CREB reporter modulators under forskolin, primary screen, cell-based, PC12, CRE-LacZ reporter, forskolin-stimulated (AID 1146).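 Note: PC12 cells with 6xCRE LacZ reporter stimulated by forskolin 10 µM; beta-galactosidase reporter signal reflecting CREB driven transcription.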 The following applies: luminescence, 4.5 h, higher = more signal, called active from +8 up or from −8 down.
For assay [15], the target named is Streptavidin (Streptomyces avidinii) (UniProt P22629). Put plainly: streptavidin binders on small-molecule microarray, primary screen, artefact control for SMM compound annotation, biophysical, 635/667 nm fluorescence (AID 1147).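 Note: signal reflects streptavidin binding to arrayed compounds as a control protein.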 Conditions: streptavidin binding, higher = more signal.
A short description of assay [16]: small-molecule binders of probe aInhba, primary screen, biochemical, small-molecule microarray, 635/667 nm fluorescence (AID 1148).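 Note: score merges 667nm spot fluorescence with signal-to-noise for antibody binding to printed compounds.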 The following applies: higher = more signal.
For assay [17], the target named is Torsin-1A (Homo sapiens) (UniProt O14656). Put plainly: torsin A binders from cell lysate, primary screen, small-molecule microarray, wild-type, 635/667 nm (AID 1149). The following applies: COS7 hTOR1A-WT lysate, 635 nm fluorescence, higher = more signal.
Assay [18] has the same target. As to the kind of experiment: small-molecule binders of mutant TOR1A in lysate, primary screen, cell lysate, small-molecule microarray, COS7 lysate, 635/667 nm fluorescence (AID 1150).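 Note: score pools 667 nm emission and signal to noise measuring lysate protein binding.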 The following applies: COS7 hTOR1A mutant lysate, 635 nm fluorescence, higher = more signal.
The subject of assay [19] is Sonic hedgehog protein (Shh). As to the kind of experiment: small-molecule binders of Shh protein, primary screen, biochemical, small-molecule microarray, 635/667 nm fluorescence (AID 1151).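 Note: Shh protein binding to compounds spotted on small-molecule microarray slides; score combines spot fluorescence intensity with signal-to-noise across triplicate slides.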 The following applies: small-molecule microarray binding, 635 nm fluorescence; higher = more signal.

Fibroblast growth factor 2 (Homo sapiens), sequence (P09038 whole entry, looked up): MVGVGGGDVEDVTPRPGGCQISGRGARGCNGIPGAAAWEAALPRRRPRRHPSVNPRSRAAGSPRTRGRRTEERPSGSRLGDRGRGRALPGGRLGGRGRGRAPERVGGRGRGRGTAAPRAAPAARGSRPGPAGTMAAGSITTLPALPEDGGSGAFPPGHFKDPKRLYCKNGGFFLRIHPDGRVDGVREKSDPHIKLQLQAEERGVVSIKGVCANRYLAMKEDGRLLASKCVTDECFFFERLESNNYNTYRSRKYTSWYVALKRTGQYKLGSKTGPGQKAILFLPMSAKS
Luciferin 4-monooxygenase (Photinus pyralis), sequence (P08659 whole entry, looked up): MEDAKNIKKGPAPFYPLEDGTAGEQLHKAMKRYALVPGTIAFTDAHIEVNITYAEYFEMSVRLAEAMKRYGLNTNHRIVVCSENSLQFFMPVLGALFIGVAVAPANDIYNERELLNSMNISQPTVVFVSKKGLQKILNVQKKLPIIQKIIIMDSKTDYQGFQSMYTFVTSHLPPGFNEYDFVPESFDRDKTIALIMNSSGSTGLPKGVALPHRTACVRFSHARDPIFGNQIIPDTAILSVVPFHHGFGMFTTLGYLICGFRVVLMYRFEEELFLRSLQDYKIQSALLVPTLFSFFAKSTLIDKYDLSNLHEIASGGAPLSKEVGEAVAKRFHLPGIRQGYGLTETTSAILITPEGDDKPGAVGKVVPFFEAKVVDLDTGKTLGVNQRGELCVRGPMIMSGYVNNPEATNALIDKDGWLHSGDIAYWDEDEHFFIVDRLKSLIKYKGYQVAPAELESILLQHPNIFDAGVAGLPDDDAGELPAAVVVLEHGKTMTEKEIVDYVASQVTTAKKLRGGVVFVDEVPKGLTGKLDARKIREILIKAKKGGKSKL
Follistatin (Homo sapiens), sequence (P19883 whole entry, looked up): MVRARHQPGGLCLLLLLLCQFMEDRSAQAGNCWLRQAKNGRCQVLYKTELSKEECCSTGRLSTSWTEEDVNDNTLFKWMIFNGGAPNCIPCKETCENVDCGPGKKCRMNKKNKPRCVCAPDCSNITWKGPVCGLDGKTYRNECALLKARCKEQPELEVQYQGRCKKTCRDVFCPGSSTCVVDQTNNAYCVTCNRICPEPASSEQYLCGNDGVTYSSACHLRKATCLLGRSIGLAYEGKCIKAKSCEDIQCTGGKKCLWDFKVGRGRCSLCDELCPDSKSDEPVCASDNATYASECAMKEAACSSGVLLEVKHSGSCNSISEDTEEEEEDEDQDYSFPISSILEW
Torsin-1A (Homo sapiens), sequence (O14656 whole entry, looked up): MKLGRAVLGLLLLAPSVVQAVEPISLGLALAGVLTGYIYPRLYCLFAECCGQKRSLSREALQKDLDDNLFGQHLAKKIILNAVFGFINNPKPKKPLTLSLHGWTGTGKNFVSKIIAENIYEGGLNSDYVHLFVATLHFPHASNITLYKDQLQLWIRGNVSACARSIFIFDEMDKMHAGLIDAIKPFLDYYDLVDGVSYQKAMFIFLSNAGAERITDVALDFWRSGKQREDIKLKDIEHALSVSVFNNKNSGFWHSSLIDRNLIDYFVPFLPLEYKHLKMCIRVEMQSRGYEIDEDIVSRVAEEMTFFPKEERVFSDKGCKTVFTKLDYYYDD
Focal adhesion kinase 1 (Homo sapiens), sequence (Q05397 whole entry, looked up): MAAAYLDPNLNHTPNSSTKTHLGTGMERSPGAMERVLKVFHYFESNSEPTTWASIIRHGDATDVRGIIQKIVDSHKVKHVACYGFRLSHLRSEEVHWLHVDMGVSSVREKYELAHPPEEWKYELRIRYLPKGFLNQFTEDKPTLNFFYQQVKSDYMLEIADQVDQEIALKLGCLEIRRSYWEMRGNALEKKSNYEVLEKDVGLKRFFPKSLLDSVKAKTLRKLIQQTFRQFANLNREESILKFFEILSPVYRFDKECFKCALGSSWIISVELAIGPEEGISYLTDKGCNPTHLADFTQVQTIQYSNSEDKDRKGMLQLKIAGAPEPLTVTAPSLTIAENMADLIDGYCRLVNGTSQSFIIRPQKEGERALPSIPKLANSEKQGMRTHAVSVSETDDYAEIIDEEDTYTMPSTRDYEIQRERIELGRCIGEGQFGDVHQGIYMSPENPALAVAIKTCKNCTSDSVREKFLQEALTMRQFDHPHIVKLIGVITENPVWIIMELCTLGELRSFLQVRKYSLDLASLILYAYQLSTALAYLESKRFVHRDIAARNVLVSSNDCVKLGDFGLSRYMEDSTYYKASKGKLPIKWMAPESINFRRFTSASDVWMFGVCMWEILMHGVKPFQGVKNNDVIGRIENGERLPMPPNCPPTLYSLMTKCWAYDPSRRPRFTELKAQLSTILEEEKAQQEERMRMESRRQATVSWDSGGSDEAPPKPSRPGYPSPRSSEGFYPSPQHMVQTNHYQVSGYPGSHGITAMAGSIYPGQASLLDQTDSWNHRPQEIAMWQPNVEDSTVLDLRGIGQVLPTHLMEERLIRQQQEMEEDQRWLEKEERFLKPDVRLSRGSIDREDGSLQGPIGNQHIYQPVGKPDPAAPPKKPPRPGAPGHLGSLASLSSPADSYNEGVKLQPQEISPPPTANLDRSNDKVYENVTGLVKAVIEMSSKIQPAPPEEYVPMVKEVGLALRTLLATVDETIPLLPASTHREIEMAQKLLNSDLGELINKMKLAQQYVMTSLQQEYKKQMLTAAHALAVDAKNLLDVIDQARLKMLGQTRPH
Streptavidin (Streptomyces avidinii), sequence (P22629 whole entry, looked up): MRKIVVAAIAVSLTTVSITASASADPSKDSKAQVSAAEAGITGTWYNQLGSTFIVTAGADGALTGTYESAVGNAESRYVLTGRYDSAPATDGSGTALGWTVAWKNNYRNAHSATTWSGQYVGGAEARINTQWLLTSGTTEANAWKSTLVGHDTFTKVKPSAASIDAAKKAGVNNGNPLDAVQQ

As to `CCCCC=C[C@@H](NC(=O)c1ccc(C(F)(F)F)cc1)c1ccccc1`, the composite z-score in assay [1] was 0.3; in assay [2] it was -0.839; in assay [3] it was 0.185; in assay [4] it was -2.63; in assay [5], -0.21; in [6] it was -0.908. Besides, the composite z-score in the assay with Lefty1 is -0.671; in assay [8] it was 0.052; in [10], -0.467; in assay [15] it was -0.683; in assay [16], -0.105; with Torsin-1A (Homo sapiens) [17], -0.652. The figures for the composite z-score (with Torsin-1A (Homo sapiens) [18]; in [19]) were -0.951 and -0.845, respectively. Also, the z-score in assay [7] was 0.798; in assay [9], 1.02 (inactive); in assay [11] it was -0.954 (inactive); in assay [12], 1.03 (inactive); in assay [13], 0.19 (inactive); in assay [14], 1.47 (inactive).

As for `CC(C)C(=C=CC[C@@H](O)c1ccc(OCCO)cc1)CCO`, the composite z-score in assay [1] was -0.171; in assay [2] it was -0.744; in assay [3] it was -0.397; in assay [4], 0.114; in [5], 1.26; in [6], 1.25. For the same molecule, the composite z-score is 0.607 in the assay on Lefty1; -0.154 in assay [8]; 0.224 in assay [10]; -0.292 in assay [15]; -0.0719 in assay [16]; -0.0298 in the assay with Torsin-1A (Homo sapiens) [17]. Further, the results for the composite z-score (with Torsin-1A (Homo sapiens) [18]; in assay [19]) were 0.167 and 1.59, respectively. Also, the z-score in [7] is 0.451; in [9], -0.426 (inactive); in assay [11], -2.09 (inactive); in assay [12], -0.635 (inactive); in assay [13] it was -0.844 (inactive); in [14], -1.31 (inactive).

In the case of `COCCOC(=O)N1C(=O)[C@@]2(c3ccccc31)[C@H](C(=O)N1CCCCCCC1)[C@H]1C(=O)O[C@H](c3ccccc3)[C@H](c3ccccc3)N1[C@@H]2c1ccc(O)cc1`, the composite z-score came out at 0.578 in assay [1]; 1.21 in assay [2]; 1.01 in assay [3]; 0.842 in assay [4]; 1.41 in [5]; 1.74 in assay [6]. Besides, the composite z-score in the assay on Lefty1 came out at 1.69; in assay [8], 1.25; in [10], 1.21; in assay [15] it was 2.17; in [16], 2.13; with Torsin-1A (Homo sapiens) [17], 2.14. The composite z-score with Torsin-1A (Homo sapiens) [18] stood at 2.57; in assay [19] it was 2.17. For the same molecule, the z-score in assay [7] is 0.0314; in [9] it was 0.047 (inactive); in assay [11], -2.11 (inactive); in [12] it was -1.14 (inactive); in assay [13] it was -1.15 (inactive); in assay [14], -1.03 (inactive).

Turning to `CC(=O)c1ccc(C(O)C2C=CC3C(=O)NC(=O)C3N2Nc2ccc(Cl)cc2Cl)cc1` (stereo not given), the composite z-score is 1.48 in [1]; -0.106 in assay [2]; -0.363 in [3]; -0.131 in [4]; 0.504 in [5]; -0.115 in [6]. In addition, the composite z-score with Lefty1 is -0.0596; in assay [8], 0.564; in assay [10], 0; in [15] it was 0.147; in assay [16], 0.0565; with Torsin-1A (Homo sapiens) [17], 0.027. The composite z-score in the assay with Torsin-1A (Homo sapiens) [18] is 0.0127; in assay [19], -0.257. Further, the z-score in assay [7] is -0.76; in [9], 0.284 (inactive); in assay [11] it was 0.102 (inactive); in assay [12], -0.806 (inactive); in [13], 0.626 (inactive); in [14] it was 0.412 (inactive).

With `C=CC[C@]1(C(=O)OC)N=C(c2ccc(OCCCO)cc2)O[C@H]1c1ccccc1N=[N+]=[N-]`, the composite z-score in assay [1] came to 3.65; in [2] it was 1.21; in [3] it was 1.01; in [4] it was 0.266; in assay [5], 1.43; in assay [6], 1.78. Further, the composite z-score was 1.12 with Lefty1; 0.291 in [8]; 1.2 in assay [10]; 0.126 in [15]; 0.707 in [16]; 0.662 with Torsin-1A (Homo sapiens) [17]. The figures for the composite z-score (with Torsin-1A (Homo sapiens) [18]; in assay [19]) were 1 and 1.68, respectively. Also, the z-score in assay [7] was -0.674; in [9], -11 (active); in assay [11], -3.62 (inactive); in assay [12] it was -1.04 (inactive); in assay [13] it was 0.171 (inactive); in assay [14], -2.05 (inactive).
